Experimental data from the supplement of paper PMC7411054.
Structures can show the parent of a compound that is named as a salt.

How the values were obtained:
Test in all cases: phenotypically active (imaging signature differs from DMSO and reproducible) at any of 0.3-9 uM (binary (1 = active, 0 = inactive)); higher = active
Details in all cases: treatment time: 24 h
[1] = test system: A549-ACTB-RAB5A
How it was run: (§1)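 After 24 h at 0.3, 1, 3 or 9 µM, with four wells per treatment, fifteen gene-edited A549, HepG2 and WPMY1 reporter lines carrying BFP, GFP and RFP/FusionRed were imaged live. Each well's live-cell features were expressed relative to solvent control wells. Deviation required ≥3 of 4 wells past the 95th percentile of control Euclidean distances, and reproducibility a median replicate Pearson correlation over the 95th percentile of non-replicates. Phenotypic activity rested on both.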

[2] = test system: A549-CANX-COX4
How it was run: as §1

[3] = test system: A549-GM130-SQSTM1
How it was run: as §1

[4] = test system: A549-TP53BP1-CLTA
How it was run: as §1

[5] = test system: A549-TUBA1B-RELA
How it was run: as §1

[6] = test system: HepG2-ACTB-RAB5A
How it was run: as §1

[7] = test system: HepG2-CANX-COX4
How it was run: as §1

[8] = test system: HepG2-GM130-SQSTM1
How it was run: as §1

[9] = test system: HepG2-TP53BP1-CLTA
How it was run: as §1

[10] = test system: HepG2-TUBA1B-RELA
How it was run: as §1

[11] = test system: WPMY1-ACTB-RAB5A
How it was run: as §1

[12] = test system: WPMY1-CANX-COX4
How it was run: as §1

[13] = test system: WPMY1-GM130-SQSTM1
How it was run: as §1

[14] = test system: WPMY1-TP53BP1-CLTA
How it was run: as §1

[15] = test system: WPMY1-TUBA1B-RELA
How it was run: as §1

Measured: phenotypically active

O=C1CCC[C@@H]2[C@H]3CCCN4CCC[C@@H](CN12)[C@@H]34 [Matrine]
inactive: [1] 0 | [2] 0 | [3] 0 | [4] 0 | [5] 0 | [6] 0 | [7] 0 | [8] 0 | [9] 0 | [10] 0 | [11] 0 | [12] 0 | [13] 0 | [14] 0 | [15] 0

N[C@@H]1C[C@H]1c1ccccc1 [Tranylcypromine hydrochloride]
inactive: [1] 0 | [2] 0 | [3] 0 | [4] 0 | [5] 0 | [6] 0 | [7] 0 | [8] 0 | [9] 0 | [10] 0 | [11] 0 | [12] 0 | [13] 0 | [14] 0 | [15] 0

N#CC(C#N)=Cc1ccc(O)c(O)c1
inactive: [1] 0 | [2] 0 | [3] 0 | [4] 0 | [5] 0 | [6] 0 | [7] 0 | [8] 0 | [9] 0 | [10] 0 | [11] 0 | [12] 0 | [13] 0 | [14] 0 | [15] 0

CN1C2CCC1CC(O)C2 (stereo not given) [Tropine]
inactive: [1] 0 | [2] 0 | [3] 0 | [4] 0 | [5] 0 | [6] 0 | [7] 0 | [8] 0 | [9] 0 | [10] 0 | [11] 0 | [12] 0 | [13] 0 | [14] 0 | [15] 0

CCOc1cc(C=O)ccc1O [Ethylvanilline]
inactive: [1] 0 | [2] 0 | [3] 0 | [4] 0 | [5] 0 | [6] 0 | [7] 0 | [8] 0 | [9] 0 | [10] 0 | [11] 0 | [12] 0 | [13] 0 | [14] 0 | [15] 0

NC(=S)N/N=C/c1coc2ccccc2c1=O
inactive: [1] 0 | [2] 0 | [3] 0 | [4] 0 | [5] 0 | [6] 0 | [7] 0 | [8] 0 | [9] 0 | [10] 0 | [11] 0 | [12] 0 | [13] 0 | [14] 0 | [15] 0

CCN1C[C@@]2(COC)C3[C@@H](OC)[C@H]4[C@H]1C3([C@@H]1C[C@@]3(O)[C@H](OC(=O)c5ccccc5)[C@@H]1[C@]4(OC(C)=O)[C@@H](O)[C@@H]3OC)[C@H](OC)C[C@H]2O [Aconitine]
inactive: [1] 0 | [2] 0 | [3] 0 | [4] 0 | [5] 0 | [6] 0 | [7] 0 | [8] 0 | [9] 0 | [10] 0 | [11] 0 | [12] 0 | [13] 0 | [14] 0 | [15] 0

CCN(C(C)=O)c1cccc(-c2ccnc3c(C#N)cnn23)c1 [zaleplon]
inactive: [1] 0 | [2] 0 | [3] 0 | [4] 0 | [5] 0 | [6] 0 | [7] 0 | [8] 0 | [9] 0 | [10] 0 | [11] 0 | [12] 0 | [13] 0 | [14] 0 | [15] 0

CC(C)[N+](C)(CCC(C(N)=O)(c1ccccc1)c1ccccc1)C(C)C [isopropamide-iodide]
inactive: [1] 0 | [2] 0 | [3] 0 | [4] 0 | [5] 0 | [6] 0 | [7] 0 | [8] 0 | [9] 0 | [10] 0 | [11] 0 | [12] 0 | [13] 0 | [14] 0 | [15] 0

O=P1(NCCCl)OCCCN1CCCl (stereo not given) [ifosfamide]
inactive: [1] 0 | [2] 0 | [3] 0 | [4] 0 | [5] 0 | [6] 0 | [7] 0 | [8] 0 | [9] 0 | [10] 0 | [11] 0 | [12] 0 | [13] 0 | [14] 0 | [15] 0

COc1ccc2c(c1)[C@]13CCCC[C@@H]1[C@H](C2)N(C)CC3 [dextromethorphan]
inactive: [1] 0 | [2] 0 | [3] 0 | [4] 0 | [5] 0 | [6] 0 | [7] 0 | [8] 0 | [9] 0 | [10] 0 | [11] 0 | [12] 0 | [13] 0 | [14] 0 | [15] 0
